Among the data in the supplement of paper PMC9262897, “Low-cost anti-mycobacterial drug discovery using engineered E. coli” (Nature Communications, 2022) are growth values, retold here.

The test relates to E. coli TESEC Mtb Alr. The test is described as follows: growth (OD600 after 10 h); higher = more growth (less inhibition). To be noted: compound 0.1 mM. Here is the method:
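TESEC Mtb Alr E. coli, or the Alr+ wild-type control, in 384-well plates with Prestwick library compounds at 0.1 mM and 1% DMSO, across arabinose induction levels of 1E3 to 1E7 nM. Growth is read as OD600 after 10 h at 37 °C in triplicate biological replicates.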

Where [1] appears, read: arabinose 1000 nM, raw OD600 reference: median of DMSO wells 0.294, cell-free background 0.041.
The mark [2] stands for this setting: arabinose 10000 nM, raw OD600 reference: median of DMSO wells 0.264, cell-free background 0.041.
Where [3] appears, read: arabinose 100000 nM, raw OD600 reference: median of DMSO wells 0.201, cell-free background 0.041.
Setting [4] is: arabinose 1000000 nM, raw OD600 reference: median of DMSO wells 0.193, cell-free background 0.041.
The mark [5] stands for this setting: arabinose 10000000 nM, raw OD600 reference: median of DMSO wells 0.146, cell-free background 0.041.

Molecules are shown by their SMILES. Where a name gives a salt, the structure may show the parent alone. ± gives the standard deviation of the averaged measurements.

On to `Nc1ccc(S(=O)(=O)Nc2ncccn2)cc1` [Sulfadiazine], for which the growth is, setting by setting: under setting [1], 0.288 ± 0.017; under setting [2], 0.241 ± 0.0079; under setting [3], 0.199 ± 0.036; under setting [4], 0.1549 ± 0.0004; under setting [5], 0.146 ± 0.0024.

With `CCCCOc1ccc(OCCCN2CCOCC2)cc1` [Pramoxine hydrochloride], the growth was determined as 0.268 ± 0.018 under setting [1]; 0.263 ± 0.011 under setting [2]; 0.195 ± 0.013 under setting [3]; 0.146 ± 0.0024 under setting [4]; 0.163 ± 0.0035 under setting [5].

Turning to `CCCc1nc2c(C)cc(-c3nc4ccccc4n3C)cc2n1Cc1ccc(-c2ccccc2C(=O)O)cc1` [Telmisartan], the growth came to 0.271 ± 0.02 under setting [1]; 0.291 ± 0.011 under setting [2]; 0.19 ± 0.016 under setting [3]; 0.228 ± 0.0023 under setting [4]; 0.156 ± 0.0075 under setting [5].

Consider `CCn1cc(C(=O)O)c(=O)c2cnc(N3CCCC3)nc21` [Piromidic acid], for which the growth stood at 0.314 ± 0.026 under setting [1]; 0.267 ± 0.0056 under setting [2]; 0.161 ± 0.019 under setting [3]; 0.182 ± 0.0092 under setting [4]; 0.145 ± 0.0049 under setting [5].

Turning to `Cc1ccc(C)c(OCCCC(C)(C)C(=O)O)c1` [Gemfibrozil], the growth came out at 0.258 ± 0.0058 under setting [1]; 0.22 ± 0.0045 under setting [2]; 0.163 ± 0.0097 under setting [3]; 0.153 ± 0.0071 under setting [4]; 0.121 ± 0.0017 under setting [5].

Take `C[C@@H]1C[C@H]2[C@@H]3C[C@H](F)C4=CC(=O)C=C[C@]4(C)[C@@]3(Cl)[C@@H](O)C[C@]2(C)[C@H]1C(=O)COC(=O)C(C)(C)C` [Clocortolone pivalate]: the growth by setting is: under setting [1], 0.307 ± 0.0044; under setting [2], 0.29 ± 0.013; under setting [3], 0.206 ± 0.031; under setting [4], 0.2 ± 0.027; under setting [5], 0.151 ± 0.0033.

As to `CC(=O)Nc1nnc(S(N)(=O)=O)s1` [Acetazolamide], the growth by setting is: under setting [1], 0.293 ± 0.023; under setting [2], 0.253 ± 0.0037; under setting [3], 0.234 ± 0.0084; under setting [4], 0.166 ± 0.0058; under setting [5], 0.141 ± 0.006.

On to `CC(C)C[C@H](NC(=O)[C@@H](O)[C@H](N)Cc1ccccc1)C(=O)O` [Ubenimex], for which the growth runs as follows: under setting [1], 0.28 ± 0.0072; under setting [2], 0.2345 ± 0.0011; under setting [3], 0.215 ± 0.028; under setting [4], 0.185 ± 0.006; under setting [5], 0.132 ± 0.0031.
